The target in test [1] is Glutathione peroxidase 1 (Homo sapiens) (UniProt P07203). Put plainly: Primary qHTS Assay for Inhibitors of Recombinant Selenoprotein Glutathione Peroxidase 1 (GPX1) (AID 1845191). Further: nearly all actives have a fitted effect of over 65% in size. Further: potency means the concentration at half of the fitted maximal effect. On activity, negative = inhibition: on the % scale 0 is the no-effect control and ±100 the full control effect. The procedure, abridged:
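GR-coupled readout: NADPH consumption tracked by fluorescence, ex 340/em 450 nm, at t=0 and after 15 min at RT. Final mix 10 nM GPX1, 1 mM GSH, 0.5 mM CHP, 0.5 mM NADPH, 100 nM GR, 0.01% BSA, following 30 min enzyme–compound preincubation.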

In test [2] the target is Phospholipid hydroperoxide glutathione peroxidase GPX4 (Homo sapiens) (UniProt P36969). Put plainly: Primary qHTS Assay for Inhibitors of Recombinant Selenoprotein Glutathione Peroxidase 4 (GPX4) (AID 1845192). Further: nearly all actives have a fitted effect of over 65% in size. Further: potency means the concentration at half of the fitted maximal effect. On activity change, negative = inhibition: series mostly up to about 50 µM; on the % scale 0 is the no-effect control and ±100 the full control effect. The method, boiled down: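 Steps: GPX4 plus compound, 30 min RT; add GR/GSH/NADPH master mix; start with cumene hydroperoxide; read 340/450 nm fluorescence at 0 and 15 min. Finals were 200 nM GPX4, 1 mM GSH, 0.5 mM CHP, 0.5 mM NADPH, 100 nM GR.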
(Quantitative high-throughput screening tests each substance at several concentrations.)

Test [3] concerns the target Luciferin 4-monooxygenase (Photinus pyralis) (UniProt P08659). Put plainly: Primary firefly luciferase (FLuc) qHTS assay for identification of artifact compounds. (AID 1845220). Further: nearly all actives have a fitted effect of over 60% in size. Further: potency means the concentration at half of the fitted maximal effect.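 On activity change, negative = inhibition: series mostly up to about 54 µM; plate controls were DMSO vehicle for no effect and no enzyme for full effect.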 The method, boiled down: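 D-luciferin and ATP (10 uM each, final) in Tris acetate buffer pH 7.6 were incubated with compounds for 15 min at room temperature. The reaction was started with 10 nM Photinus pyralis luciferase and luminescence read after 5 min. Percent inhibition was fitted to a 4-parameter Hill equation.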

The nature of test [4]: Primary fluorescence-based thiol-reactive (MSTI) qHTS assay for identification of artifact compounds. (AID 1845221). Further: nearly all actives have a fitted effect of over 65% in size. Further: potency means the concentration at half of the fitted maximal effect.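 On activity change, negative = thiol reactive: series mostly up to about 54 µM; thiol-reactive compounds lower the probe fluorescence signal.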 The method, boiled down:
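In PBS pH 7.4 with 2% DMSO, each compound met 4 uM MSTI for one hour at ambient temperature, shielded from light, before fluorescence detection.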

For test [5], the system named is Nanoluciferase (engineered Oplophorus gracilirostris luciferase). The test is described as follows: Primary Nanoluciferase (NLuc) qHTS assay for identification of artifact compounds. (AID 1845222).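 Further: series mostly up to about 54 µM; 0% = DMSO and -100% = no enzyme.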 The procedure, abridged: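 Diluted conditioned medium from NLuc-expressing S16 cells treated with compounds for 15 min at room temperature, then Nano-Glo substrate added; luminescence read after 5 min. Percent inhibition versus no-enzyme and DMSO controls fitted to 4-parameter Hill equation.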

Unmarked numbers belong to inactive results. Records with an inconclusive call do not appear. Calls of active or inactive are those of the source. The call rests on the fitted dose curve; in most records, active means well fitted curve in the direction sought with a large enough effect; inconclusive means small, poorly fitted or top-dose-only effect, or another doubt; inactive means no such curve, though single readings can be large; an effect the other way counts as inactive or inconclusive.

Glutathione peroxidase 1 (Homo sapiens), sequence (P07203 whole entry, looked up): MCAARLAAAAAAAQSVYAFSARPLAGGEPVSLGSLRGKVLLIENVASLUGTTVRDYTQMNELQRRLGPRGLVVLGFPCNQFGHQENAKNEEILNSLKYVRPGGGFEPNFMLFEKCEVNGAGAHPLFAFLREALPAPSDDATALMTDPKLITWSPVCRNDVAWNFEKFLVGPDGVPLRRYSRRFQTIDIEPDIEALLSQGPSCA
Phospholipid hydroperoxide glutathione peroxidase GPX4 (Homo sapiens), sequence (P36969 whole entry, looked up): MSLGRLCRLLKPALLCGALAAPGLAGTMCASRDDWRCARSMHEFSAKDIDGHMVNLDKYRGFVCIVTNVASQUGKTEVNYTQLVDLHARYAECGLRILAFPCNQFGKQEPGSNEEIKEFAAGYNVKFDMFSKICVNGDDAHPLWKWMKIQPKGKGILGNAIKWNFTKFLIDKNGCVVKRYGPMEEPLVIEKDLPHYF

`C=CC(=O)Nc1cccc(Nc2nc(Nc3ccc(NC4CN(CCF)C4)cc3OC)ncc2C(F)(F)F)c1`: the Potency result in test [1], in test [2], in test [3] and in test [5] was “inactive” throughout. For the same compound, the Potency in test [4] is 2.38 µM (active).

For the compound `CC[C@@H](C)Nc1cc(C(=O)NC2CC3CC[C@@H](C2)N3c2ccc(C(=O)C3CC3)cn2)c(C)cc1C(N)=O` (stereo not given in full), the Potency in test [1] is 16.3 µM (active); in test [2] it was 2.55 µM (active). Moreover, the Potency result in test [3], in test [4] and in test [5] was “inactive” in each case.

Take `C=C[C@@]1(C)C=C2C(=O)C(O)=C3[C@](C)(C(=O)O)CC[C@@H]4C[C@]34[C@]2(O)C(=O)C1`: the Potency entry in test [1], in test [2], in test [3] and in test [5] was “inactive” in each case. Besides, the Potency in test [4] is 13.1 µM (active).

Turning to `CNc1cccc(CCOc2ccc3c(c2)CN(CC(F)(F)F)C(=O)[C@H](CC(=O)O)C3)n1`, the Potency entry in test [1], in test [2], in test [3], in test [4] and in test [5] was “inactive” each time.

In the case of `CC1=CC2/C=C(\C)CCC3OC(C)(C)OC3CCC(=O)C23C(=O)NC(CC(C)C)C3C1C` (stereo not given), the Potency entry in test [1], in test [2], in test [3], in test [4] and in test [5] was “inactive” throughout.

For the compound `CC(C)(C)Oc1ccc(OCC2Cc3ccccc3CN2C(=O)c2cccc3ccccc23)cc1` (stereo not given), the Potency entry in test [1], in test [2], in test [3], in test [4] and in test [5] was “inactive” each time.

Turning to `CC(=O)NC[C@H]1CN(c2ccc(N3CCSCC3)c(F)c2)C(=O)O1`, the Potency result in test [1], in test [2], in test [3], in test [4] and in test [5] was “inactive” throughout.

On to `COc1cc(OC)c2c(=O)[nH]c(-c3cc(C)c(OCCO)c(C)c3)nc2c1`, for which the Potency entry in test [1], in test [2], in test [4] and in test [5] was “inactive” each time. The Potency in test [3] is 15.1 µM (active).

Take `COc1ccc(CCc2nc3c(C)c(-c4c(C)noc4C)c(C)cc3n2CCN2CCOCC2)cc1`: the Potency entry in test [1], in test [2], in test [3], in test [4] and in test [5] was “inactive” each time.

On to `CNCCN1CCC(c2cc(CN(C)C(=O)c3cccc(Oc4ccccc4)c3)ccn2)CC1`, for which the Potency entry in test [1], in test [2], in test [3], in test [4] and in test [5] was “inactive” each time.

For `C=C1C(=O)O[C@H]2C[C@@H](C)[C@@H]3CCC(=O)[C@@]3(C)C[C@H]12`, the Potency entry in test [1], in test [2], in test [3], in test [4] and in test [5] was “inactive” each time.

Take `CNc1nc(NCc2ccc(NS(C)(=O)=O)cc2Cl)cc(-c2ccccn2)n1`: the Potency result in test [1], in test [2], in test [3], in test [4] and in test [5] was “inactive” throughout.

Turning to `COc1ccc([C@H]2OC[C@H]3O[C@@H](O[C@H]4[C@@H]2NC[C@@H]4O)[C@H](O)[C@H]3O)cc1`, the Potency result in test [1], in test [2], in test [3], in test [4] and in test [5] was “inactive” in each case.

On to `CC1=C2C[C@@]3(C)C(CCC[C@@H]3C)C(O)C2OC1=O` (stereo not given in full), for which the Potency entry in test [1], in test [2], in test [3], in test [4] and in test [5] was “inactive” throughout.

For the compound `C[C@@H]1O[C@@H](O[C@H]2[C@H](OC(=O)[C@]34CCC(C)(C)C[C@H]3C3=CCC5[C@@]6(C)C[C@H](O)[C@H](O[C@@H]7O[C@H](CO)[C@@H](O)[C@H](O)[C@H]7O)[C@](CO)(C(=O)O)C6CC[C@@]5(C)[C@]3(C)C[C@H]4O)OC[C@H](O)[C@@H]2O)[C@H](O)[C@H](O)[C@H]1O[C@@H]1OC[C@@H](O)[C@H](O[C@@H]2OC[C@](O)(CO)[C@H]2O)[C@H]1O` (stereo not given in full), the outcome in test [1] is “inactive [at 9.52 µM]”. Also, the activity change, negative = inhibition in test [2] is -2.46% [at 9.73 µM]; in test [3], 1.03% [at 11.6 µM]. Moreover, in test [4], the activity change, negative = thiol reactive was 423% [at 11.5 µM]. Moreover, the activity, negative = inhibition in test [5] was 2.55% [at 11.6 µM].

As to `COc1cc2nc(C3CC3)nc(N3CCN(c4ccccc4OC)CC3)c2cc1OC`, the Potency entry in test [1], in test [2], in test [3], in test [4] and in test [5] was “inactive” in each case.

For `CC(C)n1nc(C#Cc2ccccc2)c2c(N)ncnc21`, the Potency result in test [1], in test [2], in test [3], in test [4] and in test [5] was “inactive” in each case.

For `O=C(O)c1ccc(S(=O)(=O)N(Cc2ccc(OC(F)(F)F)cc2)c2ncc(C(F)(F)F)cc2Cl)cc1`, the Potency result in test [1], in test [2], in test [3], in test [4] and in test [5] was “inactive” in each case.

Regarding `O=C(c1ccc(Cl)cc1)N1CCN(c2ccnc3cc(Cl)ccc23)CC1`, the Potency entry in test [1], in test [2], in test [3], in test [4] and in test [5] was “inactive” each time.

In the case of `O=C1COC2(CCN(S(=O)(=O)c3ccc(-c4ccc5cccnc5c4)cc3)CC2)CN1C1CC1`, the Potency entry in test [1], in test [2], in test [3], in test [4] and in test [5] was “inactive” throughout.

As to `C=C(C=O)[C@]1(O)C[C@@]2(C)C(=CC1=O)C=C[C@H](OC(=O)/C=C/C=C/[C@H](C)CC)[C@@H]2C`, the Potency result in test [1], in test [2], in test [3], in test [4] and in test [5] was “inactive” in each case.

In the case of `CN(C)C(=O)COC(=O)c1cc(-c2ccc(C3CCNCC3)cc2)c2ccc(-c3ccc(C(F)(F)F)cc3)cc2c1`, the Potency result in test [1], in test [2], in test [3], in test [4] and in test [5] was “inactive” in each case.

With `CC(=O)O[C@@H]1[C@@H](O)[C@H](O[C@@H]2[C@@H](O)[C@@H](O)[C@H](O[C@H]3[C@H](O[C@H]4[C@H](O[C@H]5CC[C@@]6(C)C(CC[C@]7(C)C6CC=C6[C@@H]8CC(C)(C)CC[C@]8(C(=O)O)CC[C@]67C)[C@]5(C)CO)O[C@H](CO)[C@@H](O)[C@@H]4O)OC[C@@H](O)[C@@H]3O)O[C@H]2C)OC[C@H]1O` (stereo not given in full), the Potency result in test [1] and in test [2] was “inactive” throughout. The activity change, negative = inhibition in test [3] was -4.72% [at 11.6 µM]. Moreover, the activity change, negative = thiol reactive in test [4] was 377% [at 11.5 µM]. Besides, the activity, negative = inhibition in test [5] was 1.48% [at 11.6 µM].

The values are drawn from PubChem BioAssay (NCATS).
